# Assay outcomes deposited in PubChem by National Center for Advancing Translational Sciences (NCATS).
# LASV entry inh – qHTS for Inhibitors of binding or entry into cells for Lassa Virus | AID 540256, 2011 | Potency, µM (titrated, usually from 37.9 µM), inactives show at the top dose activity change, negative = inhibition, actives largely listed as inhibitors | Lassa virus pseudotype entry inhibition, cell reporter | 300,000 tested, 1.2% active; calls by dose curve; tested in HEK293 cells; further: potency means the concentration at half of the fitted maximal effect; nearly all actives have a fitted effect of over 50% in size
# FMDV antiviral – High Throughput Screening for Foot and Mouth Disease Virus Antivirals; Potency, µM (doses to about 57.9 µM), for the others: top-dose activity change, negative = inhibition, most hits filed as inhibitors; FMDV antiviral cell-based qHTS; 410,000 tested, 1.2% active; calls by dose curve; tested in HEK293T cells; further: read-out not given here; potency means the concentration at half of the fitted maximal effect; nearly all actives have a fitted effect of over 45% in size
# MARV entry inh – qHTS for inhibitors of binding or entry into cells for Marburg Virus; Marburg virus pseudotyped entry inhibition, cell reporter; Potency, µM (doses to about 37.8 µM), without a hit: at the highest dose activity change, negative = inhibition, actives largely listed as inhibitors; 300,000 tested, 1.8% active; AID 540276, 2011; calls by dose curve; tested in HEK293 cells; further: potency means the concentration at half of the fitted maximal effect
# HCMV inh – qHTS Assay for inhibitors of the human cytomegalovirus (HCMV). activity change, negative = inhibition, % at 57.5 µM. HFF cells, HCMV-luciferase reporter, 72 h; active compounds read low. AID 1259415, 2018. 410,000 tested, 4.5% active; in the data active means activity change below about -60%; inconclusive means no clear call, values can overlap the other calls; inactive means above about -39%
#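 Luciferase read-out from HCMV-luciferase-infected HFFs (MOI 1 PFU/cell) 72 h post infection at 37C; compounds added after 16 h cell attachment; activity normalized between buffer-only basal and Salinomycin (10uM) inhibitor controls.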
# * hit, by the source's call; u = inconclusive; x = no result shown; [ ] = remark or other dose. This is a sample that favours compounds with a hit; in the whole collection about 6.2% have one here. On the % scale 0 is the no-effect control and ±100 the full control effect.
SMILES,LASV entry inh,FMDV antiviral,MARV entry inh,HCMV inh
CCOC(=O)[C@]12Cc3ccc4ccccc4c3[C@H]1N(Cc1ccccc1)C(=O)c1ccccc12,x,22µM*,x,59
O=C1CCSc2ccc(S(=O)(=O)Nc3cccc(C(F)(F)F)c3)cc2N1,2%[46.1 µM],26%,x,-7
COc1ccc(NC(=S)N(CCC(C)C)C2CCN(C(C)C)CC2)cc1Cl,u,-23%,u,-62*
Cc1nn(C)c2c1c(C(F)(F)F)cc(=O)n2CC(=O)N1CCN(c2ccccc2F)CC1,27%[46.1 µM],-13%,x,7
Cc1cc(/C=N\NC(=O)c2cccs2)c(C)n1-c1ccc2ncccc2c1,10µM*,-29%,u,38
O=C(N/N=C\c1ccc(CNS(=O)(=O)c2ccccc2)o1)C(=O)Nc1ccc(F)cc1,6%,20%,-14%,10
COc1ccc(NC(=O)CCS(=O)(=O)c2nc(-c3ccc4c(c3)OCO4)cc(C(F)(F)F)n2)cc1,-32%[46.1 µM],-6%,-17%[46.1 µM],-76*
CN=c1scc(-c2ccccc2F)n1/N=C/c1ccc[nH]1,u,126µM*,1µM*,-99*
COCC1CCCN(Cc2ccc3c(c2)CN(C(=O)c2sc(C)nc2C)CCO3)C1 (stereo unspecified),x,-2%,x,x
CCC(C)(C)NC(=O)C(c1ccc(OC)cc1)N(Cc1ccccc1)C(=O)CCC(=O)Nc1cc(C)on1 (stereo unspecified),2%[46.1 µM],51%,u,-26
O=C(NC(CC1=CCCCC1)c1ccccc1)C(F)(F)F (stereo unspecified),u,x,59%[14.2 µM],x
CC[n+]1c(/C=C/N(C)c2ccccc2)oc2ccc(F)cc21,u,-23%,u,-85*
CCSc1nnc(NC(=O)CSc2nc3c(c(=O)n2C)SC(C)C3)s1 (stereo unspecified),14%,x,-19%,-85*
CCCCCn1c(CN2CCN(c3ccc(OC)cc3)CC2)nc2c1c(=O)[nH]c(=O)n2C,u,0%,-9%[46.1 µM],-4
Cc1cc(C(C)(C)C)ccc1OCCOCCN1CCCC1,u,-12%,8.2µM*,-29
CCN(CC)c1ccc(/C=N/NC(=S)NCc2ccc(OC)cc2)cc1,3.7µM*,-6%,u,16
O=C(c1ccc2ccccc2c1)C1CCCN(C(=O)c2cccnc2)C1 (stereo unspecified),-26%,u,2%,-12
O=c1c2ccc(Cl)cc2nc(-c2ccc([N+](=O)[O-])cc2)n1O,u,-17%,u,-98*
Cc1nc(NC(=O)c2ccc([N+](=O)[O-])cc2Cl)sc1C(=O)N(C)C,-2%,10%,-31%,1
O=C(Nc1c(F)cccc1F)c1ccc2c(c1)CCN2S(=O)(=O)c1ccccc1,u,0.32µM*,-25%[46.1 µM],-32
Cc1ccc(NC(C(=O)c2ccccc2)c2ccccc2)cc1 (stereo unspecified),u,-2%,u,-100*
O=C(CSc1nc2ccccc2nc1Cc1ccc(Cl)cc1)N1CCN(c2ccccc2F)CC1,1%[46.1 µM],-21%,x,u
CC(C)CCn1c(COc2ccccc2)n[nH]c1=S,6%[46.1 µM],1%,1%[46.1 µM],-62*
CCCC(=Nc1ccccc1OC)C1=C(O)CC(c2ccccc2)CC1=O (stereo unspecified),6%,-20%,u,-39
CC(=O)N1CCCc2cc(S(=O)(=O)Nc3ccc(C)c(F)c3)ccc21,10%[46.1 µM],32%,x,-6
SMILES,LASV entry inh,FMDV antiviral,MARV entry inh,HCMV inh
CNc1cc(-c2ccc(OC)c(OC)c2)ncn1,x,22%,x,95
COc1cc(NC(=O)CCc2c(C)nc3c(c(C)nn3-c3ccccc3)c2C)cc(OC)c1OC,-11%[46.1 µM],u,-3%[46.1 µM],13
COc1cccc(/C=N/Nc2snc(SC)c2C#N)c1O,u,u,u,-98*
C=CCNc1ncnc2c1ncn2C1OC(CO)C(O)C1O (stereo unspecified),u,-14%,14µM*,-16
Cc1ccccc1C(=O)N1CCN(c2ncnc3c2cnn3-c2ccccc2)CC1,-15%,20µM*,u,u
Cc1ccc([N+](=O)[O-])cc1Nc1nc(N2CCOCC2)nc(N2CCOCC2)n1,21%[46.1 µM],-21%,u,-70*
Cc1cc(OCc2cn(CC(=O)c3ccc(O)cc3)nn2)cc(C)c1C,-18%[46.1 µM],x,x,x
COc1ccc(C(=O)N2CCC3(CC2)CN(Cc2ccc(C#N)cc2)C3)cc1,x,-14%,x,x
COc1ccc(-c2cc(-c3cccs3)c(C#N)c(SCC(=O)NCc3ccccc3OC)n2)cc1,u,-15%,u,-61*
O=C(Nc1nccs1)C1CCN(S(=O)(=O)c2cccs2)CC1,1%,-24%,-23%,-28
O=C(NNC(=O)c1cccc(O)c1)Nc1ccc([N+](=O)[O-])cc1,3%[46.1 µM],-10%,-3%[46.1 µM],-96*
O=C(Nc1ccccc1)Nc1cccc(Cl)c1Cl,u,26%,u,104
CCCCCCN1C[C@@H](n2cc(COC(=O)c3ccccc3)nn2)[C@H](O)C[C@@H]1c1ccc(C)cc1,x,-26%,x,-89*
O=C(CN(CC(=O)Nc1ccc(Br)cc1)CC(=O)Nc1ccc(Br)cc1)Nc1ccc(Br)cc1,x,x,x,-17
COC(=O)C1=CN(c2ccc(Oc3ccccc3)cc2)C(N)=C(C#N)C1c1ccccc1 (stereo unspecified),x,4%,x,11
C[C@@H]1NS(=O)(=O)c2c(F)cccc2O[C@@H]1c1ccccc1,x,x,x,-4
COc1cccc(NC(=O)c2cnc(SCC(=O)N3CCOCC3)n(C)c2=O)c1,8%[46.1 µM],22µM*,x,17
O=S1(=O)CCC(N(N=Cc2ccco2)c2ccccc2)C1 (stereo unspecified),x,x,x,-25
COc1ccccc1OCCN1CSC(=S)N(C)C1,7%,u,u,-74*
Cc1ccc(OCC(=O)OCc2cc(=O)n3c(C)csc3n2)cc1,-2%[46.1 µM],8%,x,-2
Cc1ccc2[nH]c3c(=O)n(CC(=O)Nc4ccc(Br)cc4C)ncc3c2c1,3%[46.1 µM],-4%,x,-4
O=C(Nc1ccc(N2CCN(C(=O)c3ccco3)CC2)c(Cl)c1)c1cc2ccccc2o1,u,8.9µM*,u,-99*
COc1ccc(NC(=O)CSCC(=O)N(C)CC(=O)Nc2c(C)cccc2C)cc1,x,1%,x,-102*
O=C1/C(=C/c2ccccc2[N+](=O)[O-])COc2ccccc21,x,u,x,-100*
COc1ccc(-n2c(-c3ccco3)nc3c(cnn3-c3ccc(Cl)cc3)c2=O)cc1,u,-4%,u,u
Cc1c(Br)cccc1NC(=O)C1(C)CCN1C(C)C (stereo unspecified),x,-9%,x,-80*
CN(C)Cc1ccccc1-c1cc(NCc2cccs2)ncn1,x,-9%,x,x
C(=N\Nc1nc2ccccc2[nH]1)/C1CCCCC1,u,19%,5%[46.1 µM],-87*
